Source: article PMC5540273 (PLoS ONE, 2017)

Columns and labels:
Details in all cases: concentration: 1 μM, replicates: in singlicate; n = 1
[1] = tested on: JAK1(JH2domain-pseudokinase)
[2] = tested on: JAK2(JH1domain-catalytic)
[3] = tested on: JAK3(JH1domain-catalytic)
JNK1 = tested on: T1, JNK1
T1 construct: gene MAPK8

JNK2 = tested on: T2, JNK2
T2 construct: gene MAPK9

JNK3 = tested on: T3, JNK3
T3 construct: gene MAPK10

KIT-autoinhibited = tested on: KIT-autoinhibited
KIT = tested on: KIT
LATS1 = tested on: LATS1
LATS2 = tested on: LATS2
LCK = tested on: LCK
LIMK1 = tested on: LIMK1
LIMK2 = tested on: LIMK2
LKB1 = tested on: T4, LKB1
T4 construct: gene STK11

LOK = tested on: T5, LOK
T5 construct: gene STK10

LRRK2 = tested on: LRRK2
LTK = tested on: LTK
LYN = tested on: LYN
LZK = tested on: T6, LZK
T6 construct: gene MAP3K13

MAK = tested on: MAK
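Further: KINOMEscan kinase panel screen.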

SMILES | %Inh [1] | %Inh [2] | %Inh [3] | %Inh (JNK1) | %Inh (JNK2) | %Inh (JNK3) | %Inh (KIT-autoinhibited) | %Inh (KIT) | %Inh (LATS1) | %Inh (LATS2) | %Inh (LCK) | %Inh (LIMK1) | %Inh (LIMK2) | %Inh (LKB1) | %Inh (LOK) | %Inh (LRRK2) | %Inh (LTK) | %Inh (LYN) | %Inh (LZK) | %Inh (MAK)
N#CC1(c2cccc(C(=O)Nc3cccc(Oc4ccc5nc(NC(=O)C6CC6)sc5n4)c3)c2)CC1 | 15% | 0% | 0% | 0% | 0% | 0% | 76% | 99.9% | 0% | 0% | 99.3% | 6% | 0% | 0% | 95.9% | 0% | 0% | 91.4% | 0% | 3%
Cc1ccc(O)cc1Nc1ccnc2cc(-c3ccc(CN4CCCCC4)o3)ccc12 [GW557777] | 7% | 0% | 15% | 0% | 0% | 0% | 56% | 100% | 0% | 22% | 99.7% | 6% | 8% | 0% | 17% | 19% | 0% | 95.3% | 0% | 0%
O=C(Nc1n[nH]c2nc(-c3cccc(O)c3)ccc12)C1CC1 [SB-711805] | 21% | 29% | 0% | 25% | 8% | 5% | 13% | 30% | 0% | 1% | 25% | 0% | 0% | 14% | 15% | 0% | 12% | 5% | 0% | 0%
Cn1cc(-c2ccc3c(c2)CCN3C(=O)Cc2cc(F)cc(F)c2F)c2c(N)ncnc21 [GSK2634140] | 0% | 11% | 0% | 15% | 24% | 4% | 0% | 99.1% | 80% | 7% | 58% | 0% | 0% | 0% | 91.8% | 0% | 24% | 0% | 0% | 23%
Cc1ccccc1CC(=O)N1CCc2cc(-c3cn(C)c4ncnc(N)c34)ccc21 [GSK2603346] | 0% | 26% | 0% | 1% | 13% | 7% | 1% | 99.8% | 0% | 0% | 30% | 0% | 0% | 0% | 89% | 21% | 23% | 0% | 0% | 1%
COc1cccc(-c2nc(-c3ccccc3)[nH]c2-c2ccncc2)c1 [SB-610250] | 12% | 17% | 0% | 30% | 83% | 90% | 0% | 0% | 45% | 0% | 16% | 20% | 0% | 4% | 0% | 14% | 0% | 0% | 0% | 47%
COc1cc(Nc2nccc(N3CCC(NS(=O)(=O)c4ccc(NC(C)=O)cc4)CC3)n2)cc(OC)c1OC [GSK1379825] | 83% | 96.3% | 8% | 44% | 37% | 31% | 0% | 90% | 0% | 0% | 18% | 93% | 100% | 0% | 2% | 29% | 0% | 56% | 27% | 61%
Nc1ncc(-c2cn[nH]c2)c2scc(-c3ccc4c(c3)CCN4C(=O)Cc3ccccc3)c12 [GSK2593067] | 0% | 43% | 0% | 13% | 12% | 2% | 12% | 100% | 0% | 55% | 96.5% | 17% | 49% | 2% | 98.6% | 52% | 67% | 80% | 0% | 10%
Cc1cccc(Nc2nc(NCCN)ncc2C(N)=O)c1 [GSK1292139] | 96.6% | 54% | 0% | 43% | 4% | 23% | 9% | 72% | 0% | 76% | 15% | 0% | 0% | 24% | 0% | 0% | 26% | 3% | 0% | 15%
CN(c1ccc(F)c(NC(=O)c2cccc(OC(C)(C)C#N)c2Cl)c1)c1ccc2nc(NC(=O)C3CC3)sc2n1 | 3% | 0% | 0% | 11% | 0% | 20% | 6% | 99.8% | 0% | 35% | 97.9% | 0% | 0% | 11% | 95.4% | 9% | 0% | 93.1% | 46% | 0%
